From PubChem BioAssay
FH mod = Identification of activators of human fumarate hydratase by quantitative high-throughput screening; AID 1347055, 2019; Fumarate hydratase, mitochondrial (Homo sapiens), P07954; Potency, µM (top dose mostly 79.9 µM), actives largely listed as inhibitors; FH coupled MDH/diaphorase resazurin fluorescence, 15 min; hit rate 0.22% among 54,000; also: the screen sought activators but most active calls are inhibition curves; nearly all actives have a fitted effect of over 45% in size
Target sequence (P07954 whole entry, looked up): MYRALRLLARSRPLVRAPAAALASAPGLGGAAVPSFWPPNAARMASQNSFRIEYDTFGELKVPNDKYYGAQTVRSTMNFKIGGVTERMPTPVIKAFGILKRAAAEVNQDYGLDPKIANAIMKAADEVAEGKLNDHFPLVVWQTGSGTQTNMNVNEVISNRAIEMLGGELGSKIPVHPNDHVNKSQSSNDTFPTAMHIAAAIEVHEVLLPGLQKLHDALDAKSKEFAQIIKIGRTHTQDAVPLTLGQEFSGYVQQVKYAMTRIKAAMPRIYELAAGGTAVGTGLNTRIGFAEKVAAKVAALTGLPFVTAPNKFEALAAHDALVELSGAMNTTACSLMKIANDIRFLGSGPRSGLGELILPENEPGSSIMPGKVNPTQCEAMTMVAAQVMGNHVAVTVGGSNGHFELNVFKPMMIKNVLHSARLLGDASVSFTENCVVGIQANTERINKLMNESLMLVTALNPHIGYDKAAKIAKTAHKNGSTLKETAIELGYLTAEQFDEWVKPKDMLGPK
DRV1 agonist = activates human resolvin D1 receptor GPR32; hit rate 2.5% among 48,000; activation, % at 76.9 µM; AID 1346428; CHO-K1 GPR32 beta-arrestin PathHunter luminescence, 90 min; zero percent set by DMSO-only wells;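 active = activation of at least 60% and not above a set upper limit, about 1 call in 100 departs from these limits; inconclusive = activation of 40% to 60%, or above that upper limit; inactive = activation under 40%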
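Readings come from a cell-based beta-arrestin complementation format: CHO-K1 GPR32 stable cells (2,500/well) treated 90 min with compounds, then beta-Gal substrate added for 1 h before chemiluminescence imaging.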
p53null 39C tox = p53 null cell cytotoxicity, nonpermissive temperature | H1299 p53-null (neo) cells, 39C, ATPlite viability, 24 h | Potency, µM (series often up to 46.1 µM), hits mostly cytotoxic | hit rate 0.97% among 55,000; also: nearly all actives have a fitted effect of over 50% in size
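Following overnight plating at 37C (600 cells/well), H1299-neo or H1299-p53A138V cells are dosed up to 46 uM. Incubation lasts 24 hr at 39C before ATP detection.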
p53null 32C tox = selectivity test: cytotoxicity in p53 null cells, permissive temperature; H1299-neo p53 null cells, ATP luminescence, 24 h, 32C; Potency, µM (titrated, usually from 46.1 µM), usual class: cytotoxic; hit rate 0.62% among 55,000; AID 903; also: nearly all actives have a fitted effect of over 55% in size
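Cells lacking p53 (H1299-neo) are plated at 600 per well and allowed to settle overnight at 37C. Test compounds (up to 46 uM) are added and held 24 hours at 32C, then ATP is quantified by luminescence.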
Large screens that a line does not name were inactive; ! = repeats disagree; [ ] = remark or other dose. Compounds with a hit are over-represented: about 2.9% of the library has one in this group of screens. Unless noted, calls follow the shape of the dose curve; as a rule, active = well fitted curve in the direction sought with a large enough effect; inconclusive = small, poorly fitted or top-dose-only effect, or another doubt; inactive = no such curve, though single readings can be large; an effect the other way counts as inactive or inconclusive.

CC1=C(C(=O)OC2CCCC2)C(c2ccccc2C(F)(F)F)CC(=O)N1 (stereo unspecified)	DRV1 agonist 96
Cc1c(Cl)cccc1Nc1nn2c(=O)c3ccc(C(=O)NCCc4ccccc4)cc3nc2s1	p53null 39C tox inconclusive, p53null 32C tox inconclusive
Cc1c(NC(=O)c2ccc(OC(C)C)cc2)cccc1-c1nc2ncccc2o1	DRV1 agonist 89, p53null 39C tox inconclusive
O=C(Nc1ccc(S(=O)(=O)Nc2nccs2)cc1)C(c1ccccc1)c1ccccc1	none (no result: DRV1 agonist, p53null 39C tox, p53null 32C tox)
CCOc1ccc(CC(=O)NCCc2sc(-c3cccc(F)c3)nc2C)cc1	DRV1 agonist 69, p53null 39C tox inconclusive
O=C(O)c1ccnc2cc(C(OCC3CCC(F)(F)CC3)c3ccccc3Cl)[nH]c12 (stereo unspecified)	none (no result: DRV1 agonist, p53null 39C tox, p53null 32C tox)
CCOc1ccc(Cn2nnc(C(=O)Nc3cccc(SC)c3)c2N)cc1	p53null 39C tox inconclusive
COc1ccccc1C1CC(=O)NC(C)=C1C(=O)OC1CCCCCC1 (stereo unspecified)	none
O=C(O)[C@H]1Cc2ccccc2CN1	none (no result: DRV1 agonist, p53null 39C tox, p53null 32C tox)
C=C1[C@H]2[C@H](O[C@@H]3O[C@H](COC(=O)/C=C/c4cc(OC)c(O)c(OC)c4)[C@@H](O)[C@H](O)[C@H]3O)OC=C(C(=O)O)[C@H]2C[C@@H]1O	none (no result: DRV1 agonist, p53null 39C tox, p53null 32C tox)
C=C1CC[C@@H]2C(C)(C)CCC[C@@]2(C)[C@@H]1CC/C(=C/C(=O)OC)COC(C)=O	none (no result: DRV1 agonist, p53null 39C tox, p53null 32C tox)
CCC(=O)N1CCc2cc(Br)cc(S(=O)(=O)CCC(=O)N3CCN(c4cccc(C)c4)C(C)C3)c21 (stereo unspecified)	none
C/C(=C/CO)CCC1C(C)CCC2C(C)(C)CCCC12C (stereo unspecified)	none (no result: DRV1 agonist, p53null 39C tox, p53null 32C tox)
CNc1nc(Nc2cnn([C@H]3CCN(C4COC4)C[C@@H]3F)c2Cl)ncc1C(F)(F)F	none (no result: DRV1 agonist, p53null 39C tox, p53null 32C tox)
Cn1ncc(Cl)c1-c1cc(C(=O)N[C@H](CN)Cc2ccc(F)c(F)c2)oc1Cl	none (no result: DRV1 agonist, p53null 39C tox, p53null 32C tox)
COc1ccc(NC(=O)c2c(C)oc3ccc(O)c(CN4CCCC(C)C4)c23)cc1 (stereo unspecified)	DRV1 agonist 61.2 (no result: FH mod)
Cc1ccc(NC(=O)N2CCc3ccccc32)cc1	p53null 39C tox 5µM, p53null 32C tox 5.6µM (no result: FH mod, DRV1 agonist)
CCCOc1cccc(C(=O)Nc2cccc(-c3nc4ncccc4o3)c2C)c1	none
Cc1ccc(C(=O)c2oc3ccccc3c2NC(=O)c2nc(S(C)(=O)=O)ncc2Cl)cc1F	DRV1 agonist 75
COc1ccc2cc3c(NC(=O)c4ccco4)nn(C)c3nc2c1	none (no result: DRV1 agonist, p53null 39C tox, p53null 32C tox)
CSCC[C@H](NC(=O)[C@H](CCSC)NC(=O)CNC(=O)[C@H](Cc1ccc(O)cc1)NC(=O)[C@H](Cc1ccccc1)NC(=O)[C@H](CCCN=C(N)N)NC(=O)[C@H](CC(=O)O)NC(=O)[C@@H]1CCCN1C(=O)[C@H](CC(=O)O)NC(=O)[C@@H]1CCCN1C(=O)[C@@H]1CCCN1C(=O)[C@@H](N)CC(=O)O)C(N)=O	none (no result: DRV1 agonist, p53null 39C tox, p53null 32C tox)
Cc1cc(C)nc(SCC(=O)Nc2ncc(Cc3cccc4ccccc34)s2)n1	none (no result: DRV1 agonist, p53null 39C tox, p53null 32C tox)
COCCCNC(=O)c1ccc2c(c1)nc1n2CCCCC1	p53null 39C tox 13µM, p53null 32C tox inconclusive
Cc1ccc2oc(-c3ccc(NC(=O)CCC(=O)O)cc3)nc2c1	p53null 39C tox inconclusive, p53null 32C tox 13µM
CC1=C(C(=O)Nc2ccc(Cl)cc2)C(c2ccc(C(F)(F)F)cc2)n2nnnc2N1 (stereo unspecified)	DRV1 agonist 65
Cc1ccc(OCC(=O)Nc2ccc3nc(SCc4ccccc4)sc3c2)cc1	none
O=S(=O)(c1ccccc1)c1nc(-c2ccc(F)cc2)oc1NCc1ccccc1	none
O=S(=O)(Nc1cccc(F)c1)c1ccc2[nH]c3c(c2c1)CCCCC3	FH mod 35.5µM, DRV1 agonist 61.6, p53null 39C tox 15.8µM
COc1cccc(CNS(=O)(=O)c2ccc3c(c2)C(C(C)C)C(=O)N3)c1 (stereo unspecified)	DRV1 agonist 76
Cc1ccc(-n2ncc3c(NC4CCCC4)ncnc32)cc1	DRV1 agonist 112, p53null 39C tox inconclusive, p53null 32C tox 7.9µM
Cc1ccc(NC2=CC(=O)C(=O)c3ccccc32)cc1	p53null 39C tox 3.5µM, p53null 32C tox 4µM (no result: FH mod, DRV1 agonist)
CCOc1ccc(/C=C/c2nc3ccccc3n2S(=O)(=O)c2cccc(Cl)c2)cc1	DRV1 agonist 69.8, p53null 39C tox 6.31µM, p53null 32C tox 12.6µM
COc1ccc(CNC(=O)c2ccc3c(c2)nc2n3CCCCC2)cc1	p53null 32C tox inconclusive
CCOc1ccc(C(=O)Nc2ccc3nc(SCc4ccccc4)sc3c2)cc1	DRV1 agonist 63
O=C(CN1CCN(Cc2ccccc2Cl)C1=O)NCCc1ccc(Cl)cc1	DRV1 agonist 71
CC(=O)Nc1ccc2nc(SCc3ccccc3)sc2c1	FH mod inconclusive, DRV1 agonist inconclusive
Cc1cccc(CCNC(=O)c2ccc3c(c2)nc2n3CCCCC2)c1	p53null 39C tox 10µM, p53null 32C tox 10µM
CC(C)=C1CC2[C@](C)(CC[C@@H](OC(=O)C3(C)OC3C)[C@@]2(C)O)CC1=O (stereo partly specified)	none (no result: DRV1 agonist, p53null 39C tox, p53null 32C tox)
O=C(CCNS(=O)(=O)c1ccc2c(c1)CCN2C(=O)C1CC1)N1CCN(c2cccc(C(F)(F)F)c2)CC1	DRV1 agonist 74
CC(C)c1ccc(NC(=O)CCNS(=O)(=O)c2ccc3c(c2)CCCC(=O)N3)cc1	none
Cc1ccc(Cl)cc1-n1ncc2c(NCCc3ccccc3)ncnc21	DRV1 agonist 101, p53null 39C tox inconclusive
CCc1ccc(NC(=O)Cn2nc3c4ccccc4n(Cc4ccccc4)cc-3c2=O)cc1	DRV1 agonist 84
COc1ccc(CC(=O)NCCc2sc(-c3cccc(F)c3)nc2C)cc1	DRV1 agonist 98
Cc1ccc(C(=O)Nc2ccc(-c3nc4ccccc4s3)cc2C)cc1C	none
CC(=O)c1ccc(NC(=O)CSc2nnc(NC(=O)NC3CCCCC3)s2)cc1	p53null 39C tox 7.9µM, p53null 32C tox 6.3µM
Cc1ccc2nc(-c3ccc(NC(=O)C(F)(F)F)cc3)sc2c1	p53null 39C tox 1.3µM, p53null 32C tox 2µM
Cc1ccc(Cl)cc1NC(=O)c1ccc2snnc2c1	DRV1 agonist 85
CCn1c2ccccc2c2cc(CNC)ccc21	none (no result: DRV1 agonist, p53null 39C tox, p53null 32C tox)
COc1ccc(NC(=O)CCSc2nc(-c3ccc(OC)cc3)cc(C(F)(F)F)n2)cc1	none
CCC(C)Nc1ncnc2c1cnn2-c1ccc(F)cc1 (stereo unspecified)	DRV1 agonist 65, p53null 39C tox inconclusive, p53null 32C tox inconclusive
Cc1cccc(N(C)C(=O)CCNS(=O)(=O)c2ccc3c(c2)CCN3C(=O)C2CC2)c1	DRV1 agonist 71
CCC(C)S(=O)(=O)c1oc(-c2cccs2)nc1S(=O)(=O)c1ccccc1 (stereo unspecified)	p53null 39C tox inconclusive, p53null 32C tox 25µM
O=C(NCCc1ccccc1Cl)c1ccc2c(c1)nc1n2CCOC1	p53null 39C tox 5µM, p53null 32C tox 10µM
